High-throughput results deposited in PubChem BioAssay by National Center for Advancing Translational Sciences (NCATS).
hNpr1 antagonist: Natriuretic polypeptide receptor (hNpr1) antagonism - Primary qHTS | Atrial natriuretic peptide receptor 1 (Homo sapiens), P16066 | HEK293 hNpr1 GloSensor cGMP, ANP-stimulated luminescence | Potency, µM (highest dose often 46.3 µM), most hits filed as inhibitors | hit rate 1.6% among 76,000; calls by dose curve; note: nearly all actives have a fitted effect of over 60% in size
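Compound pre-incubated 30 min at room temperature on GloSensor-loaded HEK293 cells stably carrying hNpr1 and the pGS-40F cGMP biosensor. Stimulation uses hNppA at 0.1 nM final; luminescence is taken at baseline and 20 min post-agonist.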
3T3 cytotox: Cytotoxic Profiling in NIH 3T3 Cell Line of Diverse Libraries Using Quantitative High-Throughput Screening. NIH 3T3 viability, CellTiter-Glo ATP luminescence, 48-72 h. Potency, µM (highest dose often 96.7 µM), most hits filed as inhibitors. AID 1345082, 2018. hit rate 4.3% among 94,000; note: nearly all actives have a fitted effect of over 55% in size
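Cytotoxicity was measured by CellTiter-Glo ATP luminescence after 48 or 72 h compound exposure at 37 °C. Mouse NIH 3T3 fibroblasts were seeded at 400 cells/well and dosed by 23 nL pin transfer.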
FLuc inh: Firefly luciferase inhibition profiling of diverse chemical library using quantitative high-throughput screening; Luciferin 4-monooxygenase (Photinus pyralis), P08659; purified P. pyralis luciferase, luminescence, biochemical; Potency, µM (doses to about 115 µM), most hits filed as inhibitors; hit rate 2.5% among 76,000; note: nearly all actives have a fitted effect of over 65% in size
Target sequence (P08659 whole entry, looked up): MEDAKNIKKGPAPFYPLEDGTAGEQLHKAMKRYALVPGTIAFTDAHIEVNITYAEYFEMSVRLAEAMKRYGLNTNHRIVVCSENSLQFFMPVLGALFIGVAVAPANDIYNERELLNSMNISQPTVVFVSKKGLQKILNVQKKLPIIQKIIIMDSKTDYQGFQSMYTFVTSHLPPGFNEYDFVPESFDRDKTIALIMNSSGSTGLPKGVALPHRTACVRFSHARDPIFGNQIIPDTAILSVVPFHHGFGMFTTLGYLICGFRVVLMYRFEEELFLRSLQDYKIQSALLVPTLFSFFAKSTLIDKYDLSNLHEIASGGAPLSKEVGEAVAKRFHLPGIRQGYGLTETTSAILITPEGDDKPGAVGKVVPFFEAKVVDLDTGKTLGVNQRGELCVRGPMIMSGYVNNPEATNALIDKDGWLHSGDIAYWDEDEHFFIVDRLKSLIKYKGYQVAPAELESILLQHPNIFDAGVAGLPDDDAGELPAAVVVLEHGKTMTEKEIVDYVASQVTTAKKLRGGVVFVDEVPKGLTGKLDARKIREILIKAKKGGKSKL
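Luminescence read by CCD imaging after purified firefly luciferase (10nM final) was added to substrate buffer holding 10uM D-luciferin and 10uM ATP, pH 7.5, pre-dosed with compound.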
HEK cytotox: Cytotoxic Profiling in HEK 293 Cell Line of Diverse Libraries Using Quantitative High-Throughput Screening | HEK 293 viability, ATP luminescence (CellTiter-Glo), 48-72 h | Potency, µM (series often up to 115 µM), most hits filed as inhibitors | hit rate 6.6% among 94,000; note: nearly all actives have a fitted effect of over 60% in size
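Cytotoxicity was scored by loss of ATP-coupled luminescence (CellTiter-Glo) in HEK 293 cells. Compound treatment ran 48 or 72 hr at 37 degree Celsius, 5% CO2, 95% humidity.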
Of the large screens only hits and unclear results are named; the others gave an inactive call; ! = repeats disagree. In the library only some 11% were active in any assay of this set; here they are far more common. Unless noted, calls come from the whole dose curve; as a rule, active = well fitted curve in the direction sought with a large enough effect; inconclusive = small, poorly fitted or top-dose-only effect, or another doubt; inactive = no such curve, though single readings can be large; an effect the other way counts as inactive or inconclusive.

COc1ccc(CN2CC(O)CN(C(=O)Cc3ccccc3)CC2=O)cc1 (stereo not drawn)	3T3 cytotox inconclusive (no result: hNpr1 antagonist, FLuc inh)
CCCN(C)c1nccnc1OC1CCN(C(=O)c2cccc(OC)c2OC)C1 (stereo not drawn)	3T3 cytotox inconclusive, FLuc inh 32µM, HEK cytotox inconclusive
Cc1nn(-c2ccccc2)c2c1C(C(C)C)N(C1CN(C(=O)c3ccc(C(F)(F)F)cc3)C1)C2=O (stereo not drawn)	none (no result: hNpr1 antagonist, FLuc inh)
c1ccc2c(-c3nc4ccncc4[nH]3)c[nH]c2c1	3T3 cytotox inconclusive, FLuc inh inconclusive, HEK cytotox inconclusive
O=C(c1ccc(C(F)(F)F)cc1)N1CCC2(CC1)CCN(Cc1cccs1)c1ccccc1O2	3T3 cytotox 13µM, HEK cytotox 25µM
O=C(c1ccc(C(F)(F)F)cc1)N1CCC(c2n[nH]c(=O)n2Cc2ccc(F)cc2)CC1	HEK cytotox inconclusive
O=C1Nc2ccccc2CN(CC2CC2)C12CCNCC2	none (no result: hNpr1 antagonist, FLuc inh)
COc1ccc(NC(=O)N[C@H]2CO[C@H]3[C@@H]2OC[C@H]3OC(=O)Nc2ccc(OC)cc2)cc1	FLuc inh inconclusive
COc1ccc(F)cc1-c1ccc(CN2CCC(N[S+](=O)([O-])c3ccc(NC(C)=O)cc3)C2)cc1 (stereo not drawn)	3T3 cytotox inconclusive, HEK cytotox 14µM (no result: hNpr1 antagonist, FLuc inh)
Cc1noc2c(NC(C)C)cc(-c3ccccc3)nc12	3T3 cytotox inconclusive, HEK cytotox inconclusive
Cn1ncc2c(C(=O)NC3CCOCC3)cc(-c3ccccc3C(F)(F)F)nc21	none (no result: hNpr1 antagonist, FLuc inh)
CCOC(=O)[C@H]1[C@@H](O)C(=O)N(Cc2ccccc2)C12CCN(C(=O)Nc1ccc3c(c1)OCO3)CC2	3T3 cytotox inconclusive (no result: hNpr1 antagonist, FLuc inh)
O=C(Cc1ccccc1)N1CCC(Oc2cnc3c(ccn3-c3cncnc3)c2)CC1	3T3 cytotox inconclusive, HEK cytotox 56µM
COc1cccc(-c2cccc(CN3CCCC3C(=O)NCc3cccc(F)c3)c2)c1 (stereo not drawn)	3T3 cytotox 35.5µM, HEK cytotox inconclusive (no result: hNpr1 antagonist, FLuc inh)
CCOC(=O)[C@@H]1CN(C(=O)NC2CCCC2)[C@H]2c3ccc(OC)cc3O[C@@H]12	3T3 cytotox inconclusive, HEK cytotox 50µM (no result: hNpr1 antagonist, FLuc inh)
CCN1CCN(CCNC(=O)C23CCCC=C2N(Cc2ccccc2)C(=O)CC3)CC1 (stereo not drawn)	none (no result: hNpr1 antagonist, FLuc inh)
CC(=O)NC1(C)CCN(Cc2cccc(-c3cccc(Cl)c3)c2)C1 (stereo not drawn)	3T3 cytotox inconclusive, FLuc inh inconclusive, HEK cytotox 79µM
C[S+](=O)([O-])Nc1cccc(Nc2ncc(-c3cccc(F)c3)c3c2OCC3)c1	3T3 cytotox 32µM, HEK cytotox inconclusive
c1ccc(N2CCN(C3CCCN(Cc4cn[nH]c4C4CCCCC4)C3)CC2)cc1 (stereo not drawn)	HEK cytotox 89µM
O=C(c1ccccc1F)N1CC(Oc2ccc(-c3nc(-c4ccccc4)no3)cc2)C1	hNpr1 antagonist 7.1µM, 3T3 cytotox 45µM, FLuc inh inconclusive, HEK cytotox 28µM
Cc1ccc(CC(=O)NC2CCN(c3cc(-c4ccc(F)cc4)[nH]n3)C2)cc1 (stereo not drawn)	3T3 cytotox inconclusive, HEK cytotox inconclusive
O=C(c1ccccc1Cl)N1CCC(N(Cc2ccccc2)C2CCOCC2)CC1	3T3 cytotox inconclusive, HEK cytotox inconclusive
O=C(CCC1CCCC1)N1CCCC(CN2CCCC2)CC1 (stereo not drawn)	3T3 cytotox inconclusive, HEK cytotox inconclusive
Cc1cc(CN(C)c2ccc(-c3nc(COc4ccccc4)no3)cn2)on1	hNpr1 antagonist 16µM, 3T3 cytotox inconclusive, FLuc inh inconclusive, HEK cytotox inconclusive
COc1ccc(CN2CCCCCNC(=O)CC2c2ccccc2)cc1Cn1ccnc1 (stereo not drawn)	3T3 cytotox 40µM, HEK cytotox 35µM
CN(C)[C@@H]1CN(C(=O)CC2CCCCC2)CC[C@@H]1CO	none (no result: hNpr1 antagonist, FLuc inh)
CC(C)=CCC1(CO)CCCN(Cc2cscn2)C1 (stereo not drawn)	none
Cc1cc(-c2ccc(F)c(C(N)=O)c2)cc(C(C)(C)C)c1	3T3 cytotox inconclusive, HEK cytotox 45µM
Cc1ccc([S+](=O)([O-])N2CCCC(C(=O)N3CCC(c4nc5ncccc5[nH]4)CC3)C2)cc1 (stereo not drawn)	3T3 cytotox inconclusive, HEK cytotox 50µM (no result: hNpr1 antagonist, FLuc inh)
COc1ccccc1NC(=O)CC1CCCN(c2cnn(CC3CC3)c(=O)c2)C1 (stereo not drawn)	3T3 cytotox 35µM
COc1ccc(OCC(=O)N2CCC(Cc3nc(-c4cnccn4)no3)CC2)cc1	3T3 cytotox inconclusive
Cn1nc(C2CCCC2)cc1NC(=O)c1ccccc1	none (no result: hNpr1 antagonist, FLuc inh)
Cc1ccc(-c2nnc3ccc(NCCc4ccccc4)nn23)nc1	3T3 cytotox 45µM, HEK cytotox 56µM
COc1ccc2c(C)c(C(=O)N3CCOC(c4ccc(F)cc4)C3)oc2c1 (stereo not drawn)	3T3 cytotox inconclusive, HEK cytotox inconclusive
CC(C)c1cccc(NC(=O)c2ccc(CN3C(=O)NC4(CCOCC4)C3=O)cc2)c1	hNpr1 antagonist 11µM, FLuc inh 40µM, HEK cytotox inconclusive
C[C@@H](c1ccccc1)N(C)C(=O)c1cc(Cn2cnc3ccccc32)[nH]n1	hNpr1 antagonist inconclusive, 3T3 cytotox inconclusive, HEK cytotox inconclusive
CC(C)CNC(=O)c1coc(COc2ccc3c(c2)C(c2cccc(F)c2)N(C(=O)C2CC2)CC3)n1 (stereo not drawn)	hNpr1 antagonist inconclusive, 3T3 cytotox 13µM, HEK cytotox 14µM
COc1ccc(-c2cc(C[C@H]3CNCC[C@H]3CC(=O)NCc3ccc(F)cc3)no2)cc1	3T3 cytotox inconclusive, HEK cytotox inconclusive
CCOCCCNC(=O)C1CCCN1Cc1cccc(-c2cccc(OC)c2)c1 (stereo not drawn)	3T3 cytotox 31.6µM, HEK cytotox 25.1µM (no result: hNpr1 antagonist, FLuc inh)
COc1cccc(-c2cccc(CN3CCCC3C(=O)NC3CC3)c2)c1 (stereo not drawn)	3T3 cytotox inconclusive, HEK cytotox 44.7µM (no result: hNpr1 antagonist, FLuc inh)
COc1ccccc1Nc1ccnc(N2CCN(C(=O)c3ccccc3)CC2)n1	3T3 cytotox 35µM, HEK cytotox inconclusive (no result: hNpr1 antagonist, FLuc inh)
Cc1noc2c(NCCc3ccccn3)cc(-c3cccnc3)nc12	3T3 cytotox inconclusive
CNC(=O)CCn1ncc2cc(OCc3ccccc3-c3ccccc3C)ccc21	3T3 cytotox inconclusive, HEK cytotox inconclusive
Cc1cc(CN2CCC(Cc3ccc(F)cc3)CC2)n(C)n1	hNpr1 antagonist inconclusive, 3T3 cytotox inconclusive, HEK cytotox 40µM
CC(C)c1ccc(NC(=O)N2CCc3[nH]c4ccc(F)cc4c3C2)cc1	3T3 cytotox inconclusive, FLuc inh inconclusive, HEK cytotox inconclusive
CCc1nc2c(c(-c3ccc(Cl)cc3)n1)CN(Cc1ccc(C)cc1)CC2	3T3 cytotox 25.1µM, HEK cytotox inconclusive
Cc1ccc(CCN2CCCCC23Cc2ccccc2CN([S+](C)(=O)[O-])C3)cc1 (stereo not drawn)	3T3 cytotox inconclusive, HEK cytotox 79.4µM (no result: hNpr1 antagonist, FLuc inh)
O=C(O)c1cccc(-c2cnc3ccccc3c2)c1	none (no result: hNpr1 antagonist, FLuc inh)
COc1ccc(Nc2ccnc(N3CCCC(C(=O)N4CCC(Cc5ccccc5)CC4)C3)n2)cc1 (stereo not drawn)	3T3 cytotox 28µM, HEK cytotox 20µM (no result: hNpr1 antagonist, FLuc inh)
CC1(O)CCCN(Cc2cc3cc4c(cc3nc2-c2ccc(Cl)cc2)OCO4)C1 (stereo not drawn)	3T3 cytotox inconclusive, FLuc inh 32µM, HEK cytotox inconclusive
COc1ccc(Cn2c3c(c(=O)n2Cc2ccccc2)CCN(C(=O)CCc2cccnc2)C3)cc1	3T3 cytotox 6.3µM
O=C(c1ccsc1)N1CC[C@@H]2COCCN(Cc3ccncc3)[C@@H]2C1	none (no result: hNpr1 antagonist, FLuc inh)
